Laboratory results as given in paper PMC7819943, “Rice protein-binding microarrays: a tool to detect cis-acting elements near promoter regions in rice”.
Whole data set: some 68,000 sequences, median “fluorescence intensity (a.u.)” near 9,100, cut for the highest 2% near 16,000. Many of the other results were omitted from the sample, so the highest values are more common in it than they were.

Each sequence was assayed against OsWRKY34 (Oryza sativa, UniProt Q0JBA9 1-250) (assay: protein-binding microarray (RPBM); PBS, 2% BSA, 51.3 ng/ul salmon testes DNA, 50 uM zinc acetate, 200 nM TF, 25 C, 1 h; high values mean tight binding). Settings: protein: recombinant; tags: N-terminal polyhistidine and DsRed monomer fusion (pET32a); label: CyDye5-dUTP incorporated in the synthesized complementary strand; 3' TTTTT single-stranded linker to array surface; dsDNA, one strand shown.
Chain of OsWRKY34 (Q0JBA9 entry or part of it): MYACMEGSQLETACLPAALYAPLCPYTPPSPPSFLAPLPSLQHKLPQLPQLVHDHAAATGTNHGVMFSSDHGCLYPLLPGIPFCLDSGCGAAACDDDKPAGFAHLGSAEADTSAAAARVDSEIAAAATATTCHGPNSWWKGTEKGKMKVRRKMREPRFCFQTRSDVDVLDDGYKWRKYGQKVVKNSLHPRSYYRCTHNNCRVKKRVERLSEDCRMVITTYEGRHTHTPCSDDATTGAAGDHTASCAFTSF
Outline: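 Binding signal here means per-feature fluorescence intensity in arbitrary units. The values were read on an Axon 4000B scanner after a custom Agilent array, double-stranded by primer extension with Cy5-dUTP, was incubated with 200 nM protein at 25 °C for 1 h in PBS with 2% BSA, salmon testes DNA and 50 µM zinc acetate, then washed. The proteins were transcription factors with an N-terminal polyhistidine tag and DsRed, expressed in E. coli BL21-CodonPlus and purified on Ni–NTA.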

First: CCCCAAAATTTTTCACCATGTCACATCAAACGTTTGAACACGGAGTCACCTAGTGCAG
Second: TTCACACCGTCGTATTTGCCACTTTACTGACGCTCGAAGCCGGAGTCACCTAGTGCAG
The binding signal of the first is higher: 8490 fluorescence intensity (a.u.) for the first, 8060 fluorescence intensity (a.u.) for the second.

Going from “TACTAATTTCCTTCGCACATCCAGCAATCAGATATCCTGACGGAGTCACCTAGTGCAG” to “CATCCCTAGTCGGCGTCTTGTCATCGCCGCCCCAATCTCGCGGAGTCACCTAGTGCAG”, the binding signal falls from 9760 fluorescence intensity (a.u.) to 8260 fluorescence intensity (a.u.).

First: CACACTGTGCACGCCATTCTTATCTTGTCTAGCTTCATCTCGGAGTCACCTAGTGCAG
Second: AGCATCCGAATCCGGCCACCTCATCATCTCGCCTCGCTTCCGGAGTCACCTAGTGCAG
The binding signal of the first is lower: 16600 fluorescence intensity (a.u.) for the first, 16900 fluorescence intensity (a.u.) for the second.

First: CTTTCCTTGCGCTGTTCTTCGCTTCATCCATCCATCAGCTCGGAGTCACCTAGTGCAG
Second: CGCTTCCTCGCCGCGCGCGCGCCCGCCATCTCCTCGCCTCCGGAGTCACCTAGTGCAG
The binding signal of the first is higher: 10800 fluorescence intensity (a.u.) for the first, 9350 fluorescence intensity (a.u.) for the second.

First: GCTCCATCTCTCGTCTCGCGCTTCACTCCACATCTGTTTCCGGAGTCACCTAGTGCAG
Second: AGCGCTACTCCACATCTGTTTGCTCGTGCTCTCCGGATCTCGGAGTCACCTAGTGCAG
The binding signal of the first is higher: 18300 fluorescence intensity (a.u.) for the first, 8550 fluorescence intensity (a.u.) for the second.

First: GCCTCGTTTCCATCTCCGCCGCGCTCGCCGCGTTCACACTCGGAGTCACCTAGTGCAG
Second: ATCCATTTCCAGCTTCGTCTTCATCTTGGCTTGGCGCGCTCGGAGTCACCTAGTGCAG
The binding signal of the first is lower: 11400 fluorescence intensity (a.u.) for the first, 17800 fluorescence intensity (a.u.) for the second.

Going from “GCATCTCCACAGTCCACACTGTGCGCGCCATTCTTATCCTCGGAGTCACCTAGTGCAG” to “ATCTTCTATTCACGGCTTGCCATCTGTGCACTGTAATTTTCGGAGTCACCTAGTGCAG”, the binding signal falls from 14100 fluorescence intensity (a.u.) to 9850 fluorescence intensity (a.u.).

First: TGCGCTCATGGCCATCCATTTTCTTCTTCTTCTTTTTTTTCGGAGTCACCTAGTGCAG
Second: TCCTCCTCGCCGCCCGGCGAATCCCGCGCCTCCTCGCTTCCGGAGTCACCTAGTGCAG
The binding signal of the first is higher: 10300 fluorescence intensity (a.u.) for the first, 9070 fluorescence intensity (a.u.) for the second.

Going from “CCACCTGCTCGCCGTCGACGCCGCCCTCGCCATCTTCAATCGGAGTCACCTAGTGCAG” to “CCATCGCCATTGACACGGACACCTTACCTGTCACAAAGAACGGAGTCACCTAGTGCAG”, the binding signal falls from 12800 fluorescence intensity (a.u.) to 8160 fluorescence intensity (a.u.).

First: CGACGCGCCATCGCCTCGCCTCTCACCTACTGCCTCGTCCCGGAGTCACCTAGTGCAG
Second: ACTTCTTGCTGATCTTCTTGGACTGCTTTTGCACCTTCTTCGGAGTCACCTAGTGCAG
The binding signal of the first is lower: 8820 fluorescence intensity (a.u.) for the first, 9360 fluorescence intensity (a.u.) for the second.

Going from “ATGCACCACTGTTCCTGTCCTGGCTTTGCACAACATCCATCGGAGTCACCTAGTGCAG” to “ATGTTCAGTAGTTAAAGAGGATACTGGCCACATGCTTGACCGGAGTCACCTAGTGCAG”, the binding signal falls from 13300 fluorescence intensity (a.u.) to 8790 fluorescence intensity (a.u.).

Compared with “ATCATATGAACACGTTATCTTTTTATTTTATACCGGTTCACGGAGTCACCTAGTGCAG”, “GCCCCAACCTCGTCGCTACCCGCGAGCCTCGGCTTATCGACGGAGTCACCTAGTGCAG” is higher in binding signal: 8840 fluorescence intensity (a.u.) for the first, 65100 fluorescence intensity (a.u.) for the second.

Going from “ATCTCCGCCGCCGCCGCCTCCTACTCGTCGCCCTCCTCCTCGGAGTCACCTAGTGCAG” to “CCTAGTCGGCTTCGCCTCCGCTTCCTCGTCTCGTCTCCCTCGGAGTCACCTAGTGCAG”, the binding signal falls from 10300 fluorescence intensity (a.u.) to 8160 fluorescence intensity (a.u.).

Going from “CATCTCCGCCGGCCGCCGTCCTCGCCATCTTCGCCGTCCTCGGAGTCACCTAGTGCAG” to “CCGCCGGCCGCCGTCCTCGCCATCTCCGCCGGCCGCCGTCCGGAGTCACCTAGTGCAG”, the binding signal falls from 12600 fluorescence intensity (a.u.) to 8440 fluorescence intensity (a.u.).

Going from “CACCGTGTCGCTCTCTCTCGTCGTCTCCGCCTCCGGCTTCCGGAGTCACCTAGTGCAG” to “ACCCTAGCCACCCCGCGTCGCCCGCCTCGGCGCGCCCAAACGGAGTCACCTAGTGCAG”, the binding signal falls from 19600 fluorescence intensity (a.u.) to 9260 fluorescence intensity (a.u.).

First: GGACCATCTCCGCCGCCGCCGCTGCCATCACTTCGTCCTCCGGAGTCACCTAGTGCAG
Second: TCCCCATCTCCGCCGCAGCCCTCGTCGTCGTCCTCGTCCTCGGAGTCACCTAGTGCAG
The binding signal of the first is lower: 17600 fluorescence intensity (a.u.) for the first, 18900 fluorescence intensity (a.u.) for the second.

First: GTCATCCTCTCCATCCCCTCGTCGTCGTCCGCTCGCCTCTCGGAGTCACCTAGTGCAG
Second: CGTCTCCTCTCTCTCTCTCTCTCTCTCTCGCCTCCGCTTCCGGAGTCACCTAGTGCAG
The binding signal of the first is higher: 8250 fluorescence intensity (a.u.) for the first, 8240 fluorescence intensity (a.u.) for the second.

Compared with “CCGCCATCGCTACCCTCGGTCGTCGCTTGCCCCGACGACCCGGAGTCACCTAGTGCAG”, “CCAGCCCACTGATTCCTCACCGAATTTTTTCATTTTTTTTCGGAGTCACCTAGTGCAG” is higher in binding signal: 8180 fluorescence intensity (a.u.) for the first, 9700 fluorescence intensity (a.u.) for the second.

Going from “ATTCTATACTTTTGTTTCCCTATCATTTGACGCTTTACACCGGAGTCACCTAGTGCAG” to “TGGCTCCTTTTAAGTTATTCTTCCCAAACAGACATGATTTCGGAGTCACCTAGTGCAG”, the binding signal falls from 10000 fluorescence intensity (a.u.) to 8660 fluorescence intensity (a.u.).

Compared with “TTTATACATATGTGTTTATCATACCTCACGTGTCGTATATCGGAGTCACCTAGTGCAG”, “TTAAGGGCATGTTTAGTTCTCAAACAAAATTTTCTAGCTGCGGAGTCACCTAGTGCAG” is higher in binding signal: 8040 fluorescence intensity (a.u.) for the first, 8270 fluorescence intensity (a.u.) for the second.

Compared with “ATGCTTGCTTGCCTGCCTTATCTGCGTCTTGAATTGCATCCGGAGTCACCTAGTGCAG”, “CATCTATGACCCATTTTTTTTTATTTGACTGATACCCATCCGGAGTCACCTAGTGCAG” is lower in binding signal: 10100 fluorescence intensity (a.u.) for the first, 9760 fluorescence intensity (a.u.) for the second.
